# TrxR1 inh: blocks rat thioredoxin reductase 1; O89049; Potency, µM (highest dose often 114 µM), for inactives: top-dose activity change, negative = inhibition, usual class: inhibitors; recombinant rTrxR1, NADPH fluorescence consumption, selenite substrate; actives 1% (n = 390,000); also: % is scaled to controls: 0 for no effect and ±100 for the full control effect; nearly all actives have a fitted effect of over 65% in size
# Target sequence (O89049 whole entry, looked up): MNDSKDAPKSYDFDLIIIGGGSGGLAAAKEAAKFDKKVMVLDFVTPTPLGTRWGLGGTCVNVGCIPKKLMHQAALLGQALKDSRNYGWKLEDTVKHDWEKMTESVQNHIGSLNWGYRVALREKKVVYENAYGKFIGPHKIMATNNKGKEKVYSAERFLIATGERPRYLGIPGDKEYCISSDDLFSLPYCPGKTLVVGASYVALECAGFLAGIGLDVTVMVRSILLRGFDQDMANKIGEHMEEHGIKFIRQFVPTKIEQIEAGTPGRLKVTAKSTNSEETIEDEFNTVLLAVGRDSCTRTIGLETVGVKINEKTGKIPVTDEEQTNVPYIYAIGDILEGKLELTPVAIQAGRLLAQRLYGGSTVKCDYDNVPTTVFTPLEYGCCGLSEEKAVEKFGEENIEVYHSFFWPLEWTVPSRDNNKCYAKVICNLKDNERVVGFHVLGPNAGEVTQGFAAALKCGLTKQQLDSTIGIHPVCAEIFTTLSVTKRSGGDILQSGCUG
#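 Rat TrxR1 (90 nM in the dispensed reagent) was pre-reduced with 400 uM NADPH for 5 min at room temperature, then incubated with compound for 15 min. After 400 uM selenite was added, NADPH fluorescence (Ex 340/Em 450 nm) was followed for 8 min.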
# Vif-A3G inh: Vif-A3G binding inhibition | HeLa A3G-eYFP + Vif (tagged APOBEC3G with the HIV-1 protein that degrades it), YFP fluorescence, overnight | AID 602310 | Q9HC16 | actives 0.076% (n = 410,000) | Potency, µM (doses to about 46.1 µM), for inactives: top-dose activity, negative = active, actives largely listed as inhibitors; also: % is scaled to controls: 0 for no effect and ±100 for the full control effect; nearly all actives have a fitted effect of over 60% in size
#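 HeLa cells stably expressing Vif and C-terminally eYFP-tagged A3G, seeded overnight at 37 deg C, then exposed to compound by pintool overnight at 37 deg C. Rise in yellow fluorescence (Ex 488/Em 500-530, Acumen) marks blocked Vif-driven A3G degradation.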
# TrxR1 substrate: substrates of rat thioredoxin reductase 1 | O89049 | purified TrxR1 substrate turnover, NADPH consumption readout | Potency, µM (doses to about 114 µM), inactives show top-dose activity change, negative = substrate turnover | actives 0.01% (n = 390,000) | AID 588456; also: % is scaled to controls: 0 for no effect and ±100 for the full control effect; nearly all actives have a fitted effect of over 50% in size
#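 Rat TrxR1, dispensed at 90 nM, was prereduced with 400 uM NADPH (final) for 5 min at ~22 deg C, then incubated with compound 15 min before 400 uM selenite. A first-read NADPH fluorescence drop versus no-compound background flagged substrates.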
# Vif-A3F inh: inhibitors of Vif-A3F interaction; HeLa A3F-eYFP + Vif (tagged APOBEC3F with the HIV-1 protein that degrades it), YFP fluorescence increase; Potency, µM (highest dose often 46.1 µM), without a hit: at the top dose activity, negative = active; actives 0.2% (n = 390,000); AID 602313; also: % of control where 0% means no effect; nearly all actives have a fitted effect of over 65% in size
#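 HeLa cells stably expressing Vif plus C-terminally eYFP-tagged A3F were seeded, incubated overnight at 37 deg C, dosed with compound, incubated overnight again at 37 deg C. Yellow fluorescence (Ex 488/Em 500-530) reported blocked Vif-mediated A3F-eYFP degradation.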
# VDR inh: inhibitors of human vitamin D receptor; P11473; VDR-SRC2-3 peptide fluorescence polarization, 2 h; Potency, µM, inactives show max response, negative = inhibition, actives largely listed as inhibitors; actives 0.93% (n = 400,000); AID 504847; also: % is scaled to controls: 0 for no effect and ±100 for the full control effect
#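 Fluorescence polarization assay measuring small-molecule disruption of VDR binding to the coregulator peptide SRC2-3. Compounds were pin-transferred (23 nl) into the reagent mix and incubated 2 h at room temperature before reading.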
# * marks the source's active call; other numbers are inactive results; ? = inconclusive; . = not tested or not shown; ! = not confirmed by another sample; [ ] = remark or other dose. Compounds with a hit are over-represented: about 1.8% of the library has one in this group of screens. Calls follow the shape of the dose curve; as a rule, active = well fitted curve in the direction sought with a large enough effect; inconclusive = small, poorly fitted or top-dose-only effect, or another doubt; inactive = no such curve, though single readings can be large; an effect the other way counts as inactive or inconclusive. Potency is read from the fitted curve at half-maximal effect.
SMILES,TrxR1 inh,Vif-A3G inh,TrxR1 substrate,Vif-A3F inh,VDR inh
O=C(NCc1ccccc1)c1ccc2nccnc2c1,13%[57.1 µM],-2%,11%[57.1 µM],2%,-11%
c1ccc(Nc2c(-c3ccco3)nc3ccccn23)cc1,-1%,-17%,253%,-6%,0%
CCCC(=O)Nc1cc(S(=O)(=O)N2CCOCC2)ccc1N1CCCCC1,15%[57.1 µM],-1%,-7%[57.1 µM],-1%,89µM*
CC(C)(C)OC(=O)NCCc1nnc(S(=O)(=O)Cc2ccc(Cl)cc2Cl)o1,0.4µM*,-27%,11%[57.1 µM],3%,-20%
c1cncc(-c2ccc3ncnc(NC4CCNCC4)c3c2)c1,.,.,.,.,-15%
O=C(CSc1ccccc1)Nc1ccccc1C(=O)O,4%,-1%,8%,2%,-3%
COc1ccc(C)cc1Nc1n[n+](-c2ccccc2)c(-c2ccc(OC)c(OC)c2OC)s1,-20%,4%,-7%,2%,-5%
NC(C(=O)O)C(CC(=O)O)c1ccc(Cl)cc1 (centres undefined),.,.,.,.,2%
Cc1cc[n+](C2CCCCC2)c2ccccc12,9%,-1%,-1%,.,.
CCOc1cc(/C=N/O)cc(Br)c1OCC,13%,-1%,6%,6%,9%
C=CCN1C(=O)c2cccc3c(N4CCCCC4)ccc(c23)C1=O,3%[57.1 µM],?,-1%[57.1 µM],7.1µM*,9%
COc1cc(/C=C2/C=Cc3ccccc32)ccc1N(C)C,?,-14%,-10%,.,.
Cc1nc(S(=O)(=O)c2ccc(Cl)cc2)c(NCc2ccccc2)o1,45µM*,-4%,-1%,6%,-9%
CC1(C)CCC[C@@](C)([C@H]2CC[C@]3(C)[C@@H]2[C@H](O)CC2[C@@]4(C)CC[C@H](O)C(C)(C)[C@@H]4[C@@H](O)C[C@]23C)O1 (some centres undefined),.,.,.,.,-6%
COC(=O)c1ccc(N2NC(=O)/C(=C/c3ccc(-c4ccc(Cl)c(C(=O)O)c4)o3)C2=O)cc1,-43%,2%,-4%[57.1 µM],-15%,79µM*
CC1=C(C(=O)Nc2cc(Cl)ccc2C)C2(CCCCC2)OC1=O,3%,.,-5%,.,-9%
O=C(c1ccccc1)c1c2c(cc3sc4ccccc4[n+]13)-c1cccc3cccc-2c13,?,6.3µM*,-6%,?,-19%
COC1=C(Nc2ccccc2)C(=O)c2ccccc2C1=O,13%[57.1 µM],-1%,3%[57.1 µM],3%,45µM*
COc1cc(/C=C2\N=C3CCCCCN3C2=O)ccc1O,50µM*,-1%,?,-15%,-5%
CC1CCC(C(C)C)C2=C1C(C#N)(C#N)C(C#N)(C#N)C(c1ccccc1)N2 (centres undefined),?,-24%,11%[57.1 µM],-4%,89µM*
CC(=O)/C(N=Nc1ccc(C(=O)O)cc1[N+](=O)[O-])=C(\C)O,-1%,0%,-14%,0%,15%
O=C(c1ccc2c(=O)n(CC3CCCO3)c(=S)[nH]c2c1)N1CCN(C(=O)c2ccco2)CC1 (centres undefined),?,.,4%,.,2%
COc1ccccc1NC(=S)NN=C(C)c1ccccn1,11µM*,-17%,-6%,-15%,?
CC1CCC/C=C/C(=O)c2c(O)cc(O)cc2CC(=O)O1 (centres undefined),11µM*,?,-3%,3%,?
Cc1ccc(C)c2[nH]c(=O)c(C(c3nnnn3C(C)(C)C)N3CC=C(c4ccc(F)cc4)CC3)cc12 (centres undefined),71µM*,?,11%[0.457 µM],-12%,-4%
SMILES,TrxR1 inh,Vif-A3G inh,TrxR1 substrate,Vif-A3F inh,VDR inh
COc1cc(/C=C2/C(=O)ON=C2c2ccccc2)ccc1O,13µM*,?,-17%,-12%,50µM*
COc1ccc(OC)c(NC(=O)c2c(NCc3ccc(OC)c(OC)c3)sc3c2CCC(C)C3)c1 (centres undefined),19%[57.1 µM],1%,-3%[57.1 µM],-11%,1%
CCc1cc(SC#N)cc(C)c1NC(=O)CCl,?,?,20%[57.1 µM],2%,79µM*
Cc1cc(C(=O)c2ccc(Cl)cc2)c(NC(=O)CCl)s1,4µM*,-14%,13%[57.1 µM],0%,-15%
CN(C)c1ccc(/C=C2\C=Cc3ccccc32)cc1[N+](=O)[O-],-19%,3%,-11%,.,.
O=c1ccc(NS(=O)(=O)c2ccccc2Cl)cn1Cc1ccc(Cl)c(Cl)c1,-7%,-7%,1%,0%,16µM*
CCN(CC(=O)Nc1cc(Cl)ccc1C)C(=O)CCOc1ccccc1C,40µM*,1%,4%,-18%,-18%
NC(=NCc1ccc(Cl)cc1Cl)NC(=O)c1nc(Cl)c(N)nc1N,.,.,.,.,-20%
Cc1ccc(-c2nnc(SCCC(=O)Nc3ccccc3)n2C)cc1,15%,3%,-1%,.,.
CCc1cnc2ccccc2c1/C=C/c1ccc(N(C)C)cc1,-13%,-11%,-7%,.,.
CCN(CC)C(=O)c1ccc(Oc2ccc([N+](=O)[O-])cc2Cl)cc1,30%[57.1 µM],0%,3%[57.1 µM],7%,-10%
Cc1ccc(-c2noc(-c3ccc(NCc4ccco4)c([N+](=O)[O-])c3)n2)cc1,1%,3%,-3%,-15%,12%
CCN(CC)c1ccc(NC(=O)CCS(=O)(=O)c2cccc3nsnc23)c(C)c1,79µM*!,2%,-4%,10%,-17%
COC(=O)c1c(-c2cccnc2)csc1NC(=O)c1ccc2c(c1)OCO2,3%,-20%,0%,10µM*,89µM*
Cc1cc2nc(/C(C#N)=C/c3ccncc3)[nH]c2cc1C,9%,?,-5%,-12%,22µM*
CC(=O)Nc1ccc(CCc2nc3ccccc3[nH]2)cc1,-5%[57.1 µM],0%,-6%[57.1 µM],2%,-6%
O=C(C=Cc1ccccc1Cl)c1ccccc1,-48%[57.1 µM],-22%,0%[2.29 µM],3%,35µM*
COc1ccc(CCNC(=O)CS(=O)Cc2nc(-c3ccccc3Cl)oc2C)cc1OC (centres undefined),27%,0%,7%,-4%,-13%
CN(C)c1ccc(N/C=C/C(=O)C(C)(C)C)cc1,-11%[57.1 µM],-1%,-6%,-6%,16µM*
COc1ccc(OC)c(N(CC(=O)NCCSCc2ccco2)S(=O)(=O)c2ccccc2)c1,-34%,0%,3%,1%,-3%
N#CN=c1snc(-c2ccccc2)n1-c1ccc(Cl)cc1,-5%,-7%,1%,.,-18%
O=S(=O)(c1ccccc1)c1nc(-c2ccccc2)oc1N1CCCCC1,45µM*,-1%,3%,-5%,?
CC(=O)c1cc(O)c2ccccc2c1O,32µM*,?,-4%,?,32µM*

# Source: PubChem BioAssay (National Center for Advancing Translational Sciences (NCATS))
